Only a selection was taken, and hits are over-represented in it overall.
BAP1 inh: blocks human BAP1 ubiquitin-AMC hydrolysis; recombinant BAP1, Ub-AMC hydrolysis fluorescence kinetic; stronger effect = lower value; calls only at 20 µM; 72,000 tested, 0.48% active; Q92560;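 active means activity remaining at or below 50% of control, provided the compound also passes the data quality filters; inactive means the rest, including low values that fail the filters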;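 further: 100% = DMSO wells rate and 0% = substrate alone blank rate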
Target sequence (Q92560 whole entry, looked up): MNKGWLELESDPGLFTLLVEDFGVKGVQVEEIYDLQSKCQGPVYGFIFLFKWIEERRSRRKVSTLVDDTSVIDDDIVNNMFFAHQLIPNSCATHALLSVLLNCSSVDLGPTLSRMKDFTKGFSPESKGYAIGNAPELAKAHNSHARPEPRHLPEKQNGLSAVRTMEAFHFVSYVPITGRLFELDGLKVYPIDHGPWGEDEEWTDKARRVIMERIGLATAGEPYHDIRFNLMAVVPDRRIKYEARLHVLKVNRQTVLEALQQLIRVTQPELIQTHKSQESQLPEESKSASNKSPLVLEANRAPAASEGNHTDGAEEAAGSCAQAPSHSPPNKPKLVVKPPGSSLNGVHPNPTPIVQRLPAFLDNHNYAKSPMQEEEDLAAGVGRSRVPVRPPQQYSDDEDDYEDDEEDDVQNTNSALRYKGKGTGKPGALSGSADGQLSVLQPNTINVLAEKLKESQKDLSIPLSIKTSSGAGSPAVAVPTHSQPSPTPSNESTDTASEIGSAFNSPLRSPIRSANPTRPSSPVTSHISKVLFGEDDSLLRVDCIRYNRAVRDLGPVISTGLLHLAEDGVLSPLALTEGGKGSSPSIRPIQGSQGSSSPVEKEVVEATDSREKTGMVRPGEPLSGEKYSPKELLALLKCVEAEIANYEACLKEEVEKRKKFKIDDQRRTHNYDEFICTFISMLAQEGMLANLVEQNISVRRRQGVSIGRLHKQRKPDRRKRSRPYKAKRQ
D1 mod: allosteric modulators of human D1 dopamine receptor. P21728. HEK293 D1, CRE-luciferase, dopamine EC30 potentiation; actives deviate in either direction. B-score at 10 µM. 58,000 tested, 5.9% active;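 active means luminescence count or its row- and column-corrected plate score outside the 99.7% band of the plate's sample wells, on either side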
hDAT+cocaine: human DAT dopamine uptake with cocaine, either direction; LLC-PK1 hDAT cells, [14C]-dopamine uptake with cocaine IC80; actives deviate in either direction; B-score at 10 µM; 110,000 tested, 1.3% active; Q01959;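 active means Z score or B-score, a plate-position-corrected score, falls beyond the plate's 99.7% confidence bounds, in either direction; inactive means both scores lie inside the 99.7% bounds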;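 further: scored against the spread of the other compound wells on the same plate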
D1 mod confirm: D1 receptor (human) allosteric modulation, confirmed; shares compounds with D1 mod; HEK293 D1 CRE-luciferase, dopamine EC30 potentiation; stronger effect = higher value; luminescence at 10 µM; 2,200 tested, 88% active; AID 642;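 active means luminescence in either of two replicates above the same-plate mean plus 3 SD of the low-dose dopamine control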
D1 no dopamine: activates D1 CRE-luciferase signal without dopamine present; HEK293 D1 CRE-luciferase, luminescence, no dopamine; stronger effect = higher value; shares compounds with D1 mod; 1,900 tested, 0.8% active; AID 646; luminescence at 10 µM; in the data active means luminescence above about 3900
Isoprot counter: isoproterenol response counter-screen activity for D1 modulators; HEK293 D1 CRE-luciferase, isoproterenol EC30 counter-screen; stronger effect = higher value; 2,200 tested, 63% active; shares compounds with D1 mod; luminescence at 10 µM;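 active means luminescence in either replicate above plate mean of wells with a partly effective reference agonist dose plus 3 SD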;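 further: isoproterenol raises cAMP through native beta-adrenoceptor Gs so signal bypasses D1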
* = called active by the depositor; i = inactive; nt = no result given.

SMILES	BAP1 inh	D1 mod	hDAT+cocaine	D1 mod confirm	D1 no dopamine	Isoprot counter
Cc1cc2ccccc2c(=O)n1CC(=O)NCC(=O)N1CCN(c2ccccc2F)CC1	i	3.43*	-0.243	7784	1604	2064
COc1ccc(C2=NOC(C(=O)NC3CCCCC3)C2)cc1OC (centres undefined)	i	4.57*	-0.111	14608*	1788	2956
COc1cc2c(cc1OC)CN(C(=O)COc1ccc(C)c(C)c1)CC2	i	13.4*	0.448	21228*	1676	5744*
CN(C)c1ccc(/C=[N+](\[O-])C2SC(=S)N(C)C2(C)C)cc1 (centres undefined)	i	-0.571	-0.48	nt	nt	nt
COC(=O)c1c(NC(=O)CSc2n[nH]c(N)n2)sc(C)c1C	i	1.48	-1.29	nt	nt	nt
CCCCN(C)Cc1c(O)ccc2c(=O)c(Oc3ccccc3Br)c(C(F)(F)F)oc12	i	nt	nt	nt	nt	nt
c1ccc(-c2nc(CSc3nnnn3-c3ccccc3)cs2)cc1	nt	0.361	0.571	nt	nt	nt
Cc1ccc(-c2cc(NC(=O)CSc3n[nH]c(N)n3)n(-c3ccccc3)n2)cc1	nt	nt	-0.138	nt	nt	nt
O=C(Nc1ccccc1C(F)(F)F)C(Cc1ccccc1)N1C(=O)c2ccccc2C1=O (centres undefined)	i	nt	nt	nt	nt	nt
CC(=O)c1c(-c2ccccc2)nc2nonc2c1N	i	nt	nt	nt	nt	nt
Cn1c(=O)[nH]c(=O)c2c1nc(SCC(O)CO)n2CC(N)=O (centres undefined)	i	nt	nt	nt	nt	nt
CCn1cc(C(=O)Nc2ccccc2C(=O)OC)c(=O)c2ccc(C)nc21	i	1.08	nt	nt	nt	nt
O=c1nc2n3ccccc3ncc-2s1	i	nt	nt	nt	nt	nt
c1cncc(-c2nc(NCc3ccco3)c3ccccc3n2)c1	i	7.28*	-0.031	11656*	nt	3428*
CCOC(=O)C(CCSC)NC(=O)CN (centres undefined)	i	4.76*	-0.0658	6764	1616	2624
COc1cccc(NC(=O)CSc2nnc(-c3ccoc3C)n2-c2ccccc2)c1	nt	nt	-0.0692	nt	nt	nt
O=C(CCN1CCCC1)NCC1COc2ccccc2O1 (centres undefined)	i	nt	nt	nt	nt	nt
COC(=O)c1cccc(C(=O)Nc2ccc(I)cc2)n1	i	nt	nt	nt	nt	nt
CCn1cc(C(=O)OCc2cccc(Br)c2)c(=O)c2ccc(C)nc21	i	6.6*	1.06	14972*	1524	3252*
C=CCNc1nc(-c2ccccc2)nc(-n2ccnc2)n1	i	8.65*	-0.398	22092*	1636	3292*
Cc1ccc(N(CCCCN2C(=O)c3ccccc3C2=O)C(=O)c2cccc(Cl)c2)cc1	i	nt	nt	nt	nt	nt
N#CCSc1nc(N)c(C#N)c(C2CCCCC2)c1C#N	i	8.99*	-1.6	13172*	nt	5892*
O=C1C(C=Nc2ccccc2)=C(O)c2ccccc21	nt	nt	-1.06	nt	nt	nt
Cc1ccc(C(=O)Nc2ccccc2N2CCN(C(=O)C(C)C)CC2)cc1	i	0.195	0.45	nt	nt	nt
COc1ccc2c(c1)CC/C(=C\Nc1ccc3c(c1)OCO3)C2=O	nt	nt	-0.226	nt	nt	nt
SMILES	BAP1 inh	D1 mod	hDAT+cocaine	D1 mod confirm	D1 no dopamine	Isoprot counter
Oc1ccc(Br)cc1C=Nc1nc(-c2cccc3ccccc23)cs1	i	nt	nt	nt	nt	nt
CSc1oc(-c2ccco2)nc1S(=O)(=O)c1ccc(F)cc1	i	3.43*	-0.82	11924*	1676	2912
N#Cc1nc(-c2ccccc2F)oc1NCc1ccccc1	i	7.87*	-0.19	14936*	1516	4992*
O=C(NCCCNC(=O)c1cccs1)c1cccs1	i	-0.198	-0.419	nt	nt	nt
COc1cc(C2C(C#N)=C(N)OC3=C2C(=O)CCC3)ccc1OC(=O)N1CCOCC1 (centres undefined)	i	0.241	0.236	nt	nt	nt
COc1ccc([N+](=O)[O-])cc1N1C(=O)C2C3C=CC(CC3)C2C1=O (centres undefined)	i	nt	nt	nt	nt	nt
N#Cc1ccccc1N=C1CCCN1Cc1ccccc1	i	-0.258	-1.22	nt	nt	nt
COCCNC(=O)c1ccc(N(C)S(=O)(=O)c2ccc(OC)c(OC)c2)cc1	i	11.1*	-0.469	14404*	1504	3924*
CCN1CCN(Cc2ccc(NC(=O)Nc3ccc(OC)cc3)cc2)CC1	i	-0.841	0.626	nt	nt	nt
COc1cccc(C(=O)N2CCN(C(=O)c3cccs3)CC2)c1OC	i	-0.206	0.0356	nt	nt	nt
COc1ccc(NC(=O)c2cccnc2Cl)c(OC)c1	i	nt	nt	nt	nt	nt
COc1ccc(OC)c(C2C(C(=O)c3cccs3)=C(O)C(=O)N2CCN(C)C)c1 (centres undefined)	i	-0.115	-0.0223	nt	nt	nt
CCOC(=O)c1c(NC(=O)CSc2n[nH]c(N)n2)sc(CC)c1C	i	7.94*	-0.295	14984*	1740	4504*
CCCc1ccc(C=Cc2ccccc2)nc1	i	nt	nt	nt	nt	nt
CCOC(=O)c1c(C)nc2c3ccccc3ccn12	i	5.3*	-0.113	19468*	1592	3904*
CN1CCN(CCCC(=O)c2ccc(F)cc2)CC1	i	-1.65	0.717	nt	nt	nt
O=C1CCCC2=C1C(c1cccc(Br)c1)Nc1ccc(C(=O)c3ccccc3)cc1N2 (centres undefined)	i	nt	nt	nt	nt	nt
COc1cccc(C2=CC(c3ccc(OC)c(OC)c3OC)n3nnnc3N2)c1 (centres undefined)	i	19*	0.0235	12516*	nt	6192*
CC(C)C(NS(=O)(=O)c1ccc2c3c(cccc13)C(=O)N2)C(=O)O (centres undefined)	i	6.96*	0.0288	5048	nt	2324
CC1(C)Cc2c(C#N)c(NCC3CCCO3)nc(-c3ccco3)c2CO1 (centres undefined)	i	nt	-0.223	nt	nt	nt
N#Cc1nc(-c2ccccc2F)oc1NCCc1ccccc1	nt	nt	-1.01	nt	nt	nt
CCCc1cc(=O)[nH]c(SCC(=O)c2cc(C)n(C3CC3)c2C)n1	nt	nt	1.8	nt	nt	nt
Nc1ncnc2c1ncn2CCOc1ccccc1	i	4.9*	-0.441	6344*	1408	2924
Cc1onc(-c2ccccc2)c1C(=O)Oc1cccnc1	i	6.7*	0.0523	13128*	1560	3512*
CCC1(CC)Cc2ccccc2-c2nc(CN3CCOCC3)[nH]c(=O)c21	i	18.3*	0.176	22860*	1804	4796*
SMILES	BAP1 inh	D1 mod	hDAT+cocaine	D1 mod confirm	D1 no dopamine	Isoprot counter
CC(=O)Nc1cc(C(=O)N2CCOCC2)ccc1S(=O)(=O)c1ccc(C)cc1	i	5.62*	2.16	5968	1596	2344
COc1ccc(NS(=O)(=O)c2cccc3c2C(=O)c2ccccc2C3=O)cc1	i	nt	nt	nt	nt	nt
CC(C)CCn1c(Sc2nc3ccccc3s2)nc2c1c(=O)[nH]c(=O)n2C	i	21.2*	0.449	19816*	1612	7068*
CCOc1ccccc1OCCOc1cccc(C(F)(F)F)c1	nt	nt	-0.998	nt	nt	nt
COc1ccc(C2CC(C(F)(F)F)n3nc(C(=O)Nc4cccnc4Cl)c(Cl)c3N2)cc1OC (centres undefined)	i	nt	nt	nt	nt	nt
COc1cccc2sc(=NC(=O)c3ccc(S(=O)(=O)N(C)C)cc3)n(C)c12	i	nt	nt	nt	nt	nt

Screens deposited in PubChem by several laboratories.
